An excerpt weighted towards active compounds, which were near 8.9% of everything screened.
NPSR antagonist: qHTS Assay for Antagonists of the Neuropeptide S Receptor: cAMP Signal Transduction; AID 1461, 2008; hit rate 1% among 220,000; Q6W5P4; Potency, µM (titrated, usually from 38.3 µM), without a hit: top-dose activity change, negative = inhibition, most hits filed as inhibitors; CHO-NPSR cells, cAMP TR-FRET, antagonist mode; further: potency means the concentration at half of the fitted maximal effect; nearly all actives have a fitted effect of over 50% in size
ALDH1A1 inh: qHTS Assay for Inhibitors of Aldehyde Dehydrogenase 1 (ALDH1A1); Aldehyde dehydrogenase 1A1 (Homo sapiens), P00352; Purified ALDH1A1, NADH fluorescence, propionaldehyde substrate; Potency, µM (highest dose often 75.3 µM), for the others: at the highest dose activity, negative = inhibition, usual class: inhibitors; hit rate 7.3% among 220,000; AID 1030, 2008; active means well fitted inhibition curve with a large enough effect, not every such curve was filed as active; inconclusive means small, poorly fitted or top-dose-only effect, or another doubt; inactive means no such curve, though single readings can be large or run the other way;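 further: potency means the concentration at half of the fitted maximal effect; plate controls were no enzyme wells and a reference inhibitor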
Target sequence (P00352 whole entry, looked up): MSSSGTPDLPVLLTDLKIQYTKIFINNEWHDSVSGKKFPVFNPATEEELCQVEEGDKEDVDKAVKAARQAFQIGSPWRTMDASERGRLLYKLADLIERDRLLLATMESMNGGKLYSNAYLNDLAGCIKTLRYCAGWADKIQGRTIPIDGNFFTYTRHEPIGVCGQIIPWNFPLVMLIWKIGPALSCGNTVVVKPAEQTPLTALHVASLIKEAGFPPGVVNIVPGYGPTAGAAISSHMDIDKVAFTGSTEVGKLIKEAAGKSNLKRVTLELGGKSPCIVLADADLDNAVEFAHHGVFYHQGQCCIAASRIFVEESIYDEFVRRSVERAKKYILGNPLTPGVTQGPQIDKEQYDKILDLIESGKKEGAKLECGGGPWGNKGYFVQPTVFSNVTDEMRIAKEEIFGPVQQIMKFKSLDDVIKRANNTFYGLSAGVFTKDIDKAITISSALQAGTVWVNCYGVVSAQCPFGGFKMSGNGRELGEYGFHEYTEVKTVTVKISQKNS
IMPase inh: qHTS Assay for Identifying the Cell-Membrane Permeable IMPase Inhibitors. Inositol monophosphatase 1 (Rattus norvegicus), P97697. CHO-M1 cells, IP1 accumulation, HTRF TR-FRET ratio. inhibition (IP1 accumulation), % at 46.1 µM. 120,000 tested, under 10 active. AID 901, 2007; active means well fitted curve in the direction sought with a large enough effect in the signal ratio, not every such curve was filed as active; inconclusive means small, poorly fitted or top-dose-only effect, or a change in a side signal; inactive means no such curve, though single readings can be large or run the other way; the % refers to the signal ratio;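 further: cells stimulated with carbachol in lithium chloride buffer; plate controls were DMSO basal wells for no effect and reference inhibitor wells for full effect; higher means more IMPase inhibition seen as more IP1 and lower FRET ratio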
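Elevated IP1 in lysates lowers TR-FRET signal (665/620 ratio and 620 channel reported). Cells were CHO-M1, given carbachol (50 uM as added) plus 50mM LiCl, pH 7.4, 30 min, 37C; compounds titrated up to 46 uM; AC50 by Hill equation.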
IMPase Li cell: qHTS Assay for Identifying the Cell-Membrane Permeable IMPase Inhibitors: Potentiation with Lithium. Potency, µM (series often up to 59.4 µM), for inactives: at the top dose activity, negative = IMPase inhibition, most hits filed as inhibitors. hit rate 0.35% among 210,000. AID 1457, 2008. CHO-M1 cells, IP1 TR-FRET (IP-One), carbachol + lithium;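 further: IP1 builds up when IMPase is blocked and the TR-FRET signal falls; potency means the concentration at half of the fitted maximal effect; plate controls were basal vehicle for no effect and high inhibitor control for full effect; nearly all actives have a fitted effect of over 50% in size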
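IP1 accumulation measured by competitive TR-FRET in lysed CHO-M1 cells after 30 min compound exposure at 37C, with a small lithium addition to potentiate weak responses. Hill-equation AC50 from ratio and donor-channel data.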
ALOX12 inhib: qHTS Assay for Inhibitors of 12-hLO (12-human lipoxygenase). purified 12-hLO, xylenol orange hydroperoxide absorbance. Potency, µM (titrated, usually from 57.1 µM), for the others: at the highest dose activity change, negative = inhibition, hits mostly inhibitors. hit rate 0.12% among 150,000. AID 1452, 2008; further: potency means the concentration at half of the fitted maximal effect; nearly all actives have a fitted effect of over 55% in size
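Hydroperoxide output read as Fe(III)-xylenol orange absorbance, 573-to-405 nm ratio, after 30 min reaction with 40 uM arachidonic acid. Enzyme: 150 nM purified human 12hLO, 15 min compound preincubation; 25 mM Hepes pH 7.0, room temperature.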
HPGD inh: qHTS Assay for Inhibitors of HPGD (15-Hydroxyprostaglandin Dehydrogenase); hit rate 4.3% among 150,000; AID 894, 2007; purified HPGD, NADH fluorescence kinetic, PGE2 substrate; 15-hydroxyprostaglandin dehydrogenase [NAD(+)] (Homo sapiens), P15428; Potency, µM, for the others: at the highest dose activity change, negative = inhibition, most hits filed as inhibitors; active means well fitted inhibition curve with a large enough effect, not every such curve was filed as active; inconclusive means small, poorly fitted or top-dose-only effect, or another doubt; inactive means no such curve, though single readings can be large or run the other way; further: potency means the concentration at half of the fitted maximal effect
Target sequence (P15428 whole entry, looked up): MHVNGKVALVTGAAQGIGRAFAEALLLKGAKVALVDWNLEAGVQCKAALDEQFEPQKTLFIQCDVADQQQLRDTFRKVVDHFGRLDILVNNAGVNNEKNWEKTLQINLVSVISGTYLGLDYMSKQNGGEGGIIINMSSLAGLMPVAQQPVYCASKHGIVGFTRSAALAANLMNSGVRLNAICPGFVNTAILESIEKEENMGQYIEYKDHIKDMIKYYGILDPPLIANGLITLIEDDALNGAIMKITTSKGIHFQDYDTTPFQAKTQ
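20 nM HPGD preincubated 15 min at room temperature with compound in 50 mM Tris-HCl pH 8, 0.01% Tween 20. Started with 1 mM NAD+ and 30 uM prostaglandin E2; NADH fluorescence (360/450 nm) read 5 times over 30-s intervals, last minus first.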
Active calls of the source: *; ? = inconclusive; . = no result given; ! = repeats disagree; [ ] = dose if it differs, or a comment. Unless noted, the call rests on the fitted dose curve; in most records, active means well fitted curve in the direction sought with a large enough effect; inconclusive means small, poorly fitted or top-dose-only effect, or another doubt; inactive means no such curve, though single readings can be large; an effect the other way counts as inactive or inconclusive. Unless noted, on the % scale 0 is the no-effect control and ±100 the full control effect.

SMILES	NPSR antagonist	ALDH1A1 inh	IMPase inh	IMPase Li cell	ALOX12 inhib	HPGD inh
CC(=O)OCCNc1cc(Sc2nc3ccccc3[nH]2)c2nonc2c1[N+](=O)[O-]	?	10%	-3	-11%	-22%	3.2µM*
Cc1cccc(Oc2c(C=O)c3ccccc3n2C)c1	?	-8%	9	15%[38.3 µM]	-4%	-13%
COc1ccc2cc(C(=O)Nc3c(C)n(C)n(-c4ccccc4)c3=O)sc(=O)c2c1OC	5%	1%	.	-8%	.	.
CCOC(=O)c1c(NC(=O)CC2SC(N)=NC2=O)sc(C)c1C (centres undefined)	21%	0%	.	4%	.	.
O=C(O)CSC1CC(=O)N(c2ccc(Cl)c(Cl)c2)C1=O (centres undefined)	-6%[46.1 µM]	3.2µM*	-3	-15%[38.3 µM]	-6%	-14%
Cc1ccc(S(=O)(=O)Nc2cc(C)nn2-c2ccccc2)cc1	-19%[46.1 µM]	25µM*	1	-13%[38.3 µM]	-9%	-7%
COc1ccc(CN(C)CC(=O)Nc2sc3c(c2C#N)CCC3)cc1OC	-16%	14µM*	.	27%	.	.
COc1ccc(N2CCN(C(CNS(=O)(=O)c3cccs3)c3cccnc3)CC2)cc1 (centres undefined)	-16%[46.1 µM]	-18%	-5	15%[38.3 µM]	-3%	-8%
COc1cc(-c2nc(S(=O)(=O)c3ccccc3)c(N3CCOCC3)o2)cc(OC)c1OC	-21%[46.1 µM]	10µM*	1	9%[38.3 µM]	1%	-2%
CCNC(=S)N/N=C1\C(=O)c2cccc3cccc1c23	-13%[46.1 µM]	10µM*	1	21%[38.3 µM]	-4%	-15%
Cc1ccc(OCCOCCN(C)C)c(Cl)c1	19%	-4%	.	-4%	-1%	4%
COc1ccc(Cc2nn3c(-c4ccccc4OC)nnc3s2)cc1	?	11µM*	0	22%[38.3 µM]	-3%	28µM*
Cc1ccccc1-n1nc2c(c1NC(=O)c1c(-c3ccccc3Cl)noc1C)CSC2	?	6%	5	17%[38.3 µM]	-1%	-3%
COc1ccc(P(=O)(COc2ccc([N+](=O)[O-])cc2)c2ccc(OC)cc2)cc1	7%	7.1µM*	.	4%	-5%	-5%
O=C(NN=C1CCCCCCC1)c1ccc2ccccc2n1	-17%	1.6µM*	.	25%	.	.
CCCCCCOC1(c2ccccc2)OC(=O)c2ccccc21 (centres undefined)	?	6%	14	10%[38.3 µM]	2%	-11%
O=C(CSc1nnnn1C1CCCCC1)N1CCN(C(=O)c2ccco2)CC1	32%	?	.	19%	.	.
CC1CC(C)(C)NC(=S)S1 (centres undefined)	-4%[46.1 µM]	13µM*	0	4%[38.3 µM]	-5%	22µM*
CC(=O)c1cc2c(cc1NC(=O)CCCC(=O)O)OCO2	-10%[46.1 µM]	0%	0	-7%[38.3 µM]	0%	-14%
CCCN(CCC)C(=O)c1cc(-c2ccc3c(c2)OCO3)nc2ccccc12	-23%[46.1 µM]	?	2	-2%[38.3 µM]	-28%	?
COc1ccc(S(=O)(=O)N2CCC(CN3C(=O)c4cccc5cccc(c45)C3=O)CC2)cc1	11%	?	.	-3%	0%	?
Cc1[nH]c2ccccc2c1C(=O)CNc1nccs1	21%[46.1 µM]	?	2	-14%	0%	-19%
Cc1cc(C(=O)N2CCN(C(=O)c3ccco3)CC2)ccc1[N+](=O)[O-]	4%	4%	.	4%	.	.
Cc1csc(NC(=O)CSc2nc3sc(C)c(C)c3c(=O)[nH]2)n1	-12%[46.1 µM]	18µM*	-4	10%[38.3 µM]	1%	13µM*
CCN(CC)S(=O)(=O)c1ccc(Cl)nc1	5%	-4%	.	-1%	.	.
SMILES	NPSR antagonist	ALDH1A1 inh	IMPase inh	IMPase Li cell	ALOX12 inhib	HPGD inh
CCSc1nc2c(c(=O)[nH]1)C(c1ccncc1)C(C(=O)OC)=C(C)N2 (centres undefined)	-3%[46.1 µM]	6%	-2	1%[38.3 µM]	-3%	-14%
CCN(CC)S(=O)(=O)c1cccc(NC(=O)COC(=O)/C=C/c2ccco2)c1	-5%	25µM*	.	8%	-5%	-13%
CCCc1c(C(=O)NNc2ccc(C)cc2)cnn1-c1ccccc1	12%	14µM*	.	.	.	.
O=C(CSc1n[nH]c(=O)[nH]c1=O)N1CCCCCC1	-17%	.	.	.	.	.
COc1ccc(Cl)cc1NC(=O)Nc1cn(C)nc1C	-21%	-6%	.	.	.	.
O=C1c2ccccc2C(=O)N1CCCCN(C(=O)c1cc([N+](=O)[O-])ccc1Cl)c1ccc(Cl)cc1	-22%	5µM*	6	21%	-1%	-15%
CC(=O)c1cc2c(cc1NC(=O)CN1CCCCCCC1)OCO2	-11%[46.1 µM]	10µM*	9	7%	-9%	-10%
CCOC(=O)C(=O)/C(=C\N(C)C)c1onc(-c2c(Cl)cccc2Cl)c1C(=O)OC	-20%[46.1 µM]	11%	6	-4%	0%	14µM*
O=C1NN(c2cccc(Br)c2)C(=O)/C1=C/c1cccs1	-54%	.	.	.	.	.
C/C(=N\NS(=O)(=O)c1ccc(C)c([N+](=O)[O-])c1)c1ccc2c(c1)OCO2	-11%	22µM*	.	-7%	.	.
Cc1ccc(CCNC(=O)C2CCC(CNc3c(N4CCCC4)c(=O)c3=O)CC2)cc1 (centres undefined)	-16%[46.1 µM]	-8%	10	-1%[38.3 µM]	-5%	25µM*
CN(CC(=O)Nc1ccc(OC(F)(F)F)cc1)C1CCCCC1	-12%	-15%	.	8%	.	.
CCOC(=O)c1c(N)sc(=S)c2c1CCC2	-16%[7.67 µM]	32µM*	6	-19%[38.3 µM]	-20%	?
COc1ccc(C(CC(=O)N2CCCCC2)C(C)C)cc1 (centres undefined)	-8%	-3%	.	.	.	.
O=C(NNc1nc(-c2ccc(Br)cc2)cs1)c1ccco1	5%	?	.	0%	.	.
COCCNC(=O)C(C)OC(=O)c1cc2occc2n1C (centres undefined)	2%[46.1 µM]	32µM*	-4	39%[38.3 µM]	-12%	14µM*
O=C(O)C1CC=C(Cl)CC1C(=O)NCC1OCCc2ccccc21 (centres undefined)	-1%[46.1 µM]	1%	1	9%[38.3 µM]	-5%	-1%
O=C(Nc1ccc2oc(=O)ccc2c1)c1ccc(-c2cccc([N+](=O)[O-])c2)o1	48%	7.9µM*	.	.	.	.
Cc1cc(C)c(C(=O)/C=C/c2ccco2)c(=O)[nH]1	-7%	11µM*	.	-4%	.	.
COc1ccc(C(=O)NCC(=O)N2CCc3ccccc3C2)cc1	2%	?	.	4%	.	.
S=c1nc[nH]c2nc[nH]c12	.	7.9µM*	.	11%	-1%	?
COC(=O)c1cc(C(=O)NCCCN2CCOCC2)cc([N+](=O)[O-])c1	9%	8%	.	7%	.	.
COc1ccc2cc(CN(CC3CCCO3)S(=O)(=O)c3ccc(C(C)=O)cc3)c(=O)[nH]c2c1 (centres undefined)	-3%[46.1 µM]	?	-9	-13%[38.3 µM]	-5%	-12%
